Sampled rows, rich in hits. Any-hit rate of the full collection: about 3.9%.
D1 ag: agonists of human D1 dopamine receptor; HEK293 T-REx D1 cells, calcium flux, agonist mode; activation, % at 2 µM; hit rate 1% among 360,000; AID 504660; in the data active = activation above about 30%; also: 0% is about no effect
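Agonism was scored from calcium flux recorded over 180 s (1 read/s) after pintool compound addition, following a 10-cycle baseline. Cells were inducible force-coupled HEK293 TREx D1, plated overnight at 30 C and loaded with no-wash calcium dye.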
USP2a inh: inhibitors of human ubiquitin-specific protease USP2a | O75604 | USP2 core, Ub-CHOP2 coupled fluorogenic reporter, 485/531 | Potency, µM (titrated, usually from 38.3 µM), for the others: at the top dose activity change, negative = inhibition, actives largely listed as inhibitors | hit rate 0.01% among 330,000;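 also: potency is read from the fitted curve at half-maximal effect; plate controls were DMSO wells for no effect and full inhibition by NEM control for full effect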
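USP2 core (10nM final) preincubated 30min RT with compound in 20mM Tris-HCl pH 8.0, 2mM CaCl2, 2mM beta-mercaptoethanol, 0.05% CHAPS; 25nM Ub-CHOP2 plus 25nM reporter substrate added, fluorescence (Ex485/Em531) read after 60min.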
Eya2 inh: Eya2 (human) phosphatase inhibition. recombinant Eya2, OMFP fluorescence dephosphorylation (OMFP is methylfluorescein phosphate). Potency, µM (titrated, usually from 76.9 µM), without a hit: at the top dose activity, negative = inhibition, usual class: inhibitors. hit rate 0.006% among 330,000. AID 488837; also: potency is read from the fitted curve at half-maximal effect; % is scaled to controls: 0 for no effect and ±100 for the full control effect
Target sequence (O00167 whole entry, looked up): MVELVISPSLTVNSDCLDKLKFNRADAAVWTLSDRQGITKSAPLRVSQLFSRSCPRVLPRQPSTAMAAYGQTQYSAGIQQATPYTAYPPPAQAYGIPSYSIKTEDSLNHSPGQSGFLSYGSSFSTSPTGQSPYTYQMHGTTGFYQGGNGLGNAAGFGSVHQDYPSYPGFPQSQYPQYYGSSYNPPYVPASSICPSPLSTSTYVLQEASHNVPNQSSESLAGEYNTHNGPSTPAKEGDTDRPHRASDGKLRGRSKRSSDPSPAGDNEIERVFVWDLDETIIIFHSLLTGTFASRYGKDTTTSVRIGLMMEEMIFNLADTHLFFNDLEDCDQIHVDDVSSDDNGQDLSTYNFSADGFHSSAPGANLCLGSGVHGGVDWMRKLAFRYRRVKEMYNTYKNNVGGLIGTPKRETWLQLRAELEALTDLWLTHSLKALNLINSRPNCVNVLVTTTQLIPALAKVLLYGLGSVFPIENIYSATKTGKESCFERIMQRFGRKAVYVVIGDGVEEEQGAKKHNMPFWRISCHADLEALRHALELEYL
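Eya2 (0.2 uM) preincubated 10 min at ambient with compound, then OMFP substrate added at 50 uM; 10 min reaction in 50 mM HEPES pH 7.5, 50 mM NaCl, 5 uM MgCl2, 0.05% BSA, 1 mM DTT. Fluorescence read at Ex 485/Em 525 nm.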
GALK inhibitor: inhibitors of human galactokinase; Purified GALK, Kinase-Glo residual ATP luminescence; Potency, µM (highest dose often 57.5 µM), for inactives: at the highest dose activity change, negative = inhibition, usual class: inhibitors; hit rate 0.007% among 270,000; AID 1868; also: potency is read from the fitted curve at half-maximal effect; % is scaled to controls: 0 for no effect and ±100 for the full control effect
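5 nM enzyme, 35 uM ATP, 100 uM galactose, 20 mM HEPES pH8.0, 5 mM MgCl2; 1 h RT; residual ATP by Kinase-Glo Plus luminescence, qHTS format.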
D1 potentiator: potentiators of human D1 dopamine receptor | HEK293 TREx D1 cells, calcium flux, dopamine EC20 potentiation | AID 504651 | hit rate 0.036% among 360,000 | potentiation, % at 10 µM | P21728; in the data active = potentiation above about 30%; also: 0% is about no effect
D1 antag: human D1 dopamine receptor antagonism; hit rate 3.2% among 360,000; HEK293 TREx D1 cells, calcium flux, dopamine EC80; hits give low values; activity change, negative = inhibition, % at 10 µM; P21728; in the data active = activity change below about -30%; also: % is scaled to controls: 0 for no effect and ±100 for the full control effect
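Antagonism measured as reduced calcium response to an EC80 dopamine addition following 180 s compound pre-read; cells were inducible HEK293 Trex D1 plated overnight at 30 C, read kinetically at 1 cycle/sec.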
* hit, by the source's call; ? = inconclusive; / = no result shown; ! = repeats disagree. Unless noted, calls follow the shape of the dose curve; as a rule, active = well fitted inhibition curve with a large enough effect; inconclusive = small, poorly fitted or top-dose-only effect, or effect the other way; inactive = flat fitted curve, though single readings scatter.

SMILES	D1 ag	USP2a inh	Eya2 inh	GALK inhibitor	D1 potentiator	D1 antag
O=S(=O)(Nc1ccc(Br)cc1)c1cccc(NC(=S)NCCN2CCOCC2)c1	52*	3%	5%	1%	-5	3
COc1ccc(-c2cccc(C3CC=CC4C3C(=O)N(Cc3ccccc3)C4c3ccc(C(F)(F)F)cc3)c2)cc1 (configuration not stated)	7	2%	-3%	-1%	-2	4
CC(=O)c1ccc(-c2csc(N3CCC(C(N)=O)CC3)n2)cc1	2	0%	-21%	/	-6	4
Cc1cc2c(cc1C)-n1c(-c3ccccc3)c3c(=O)n(C)c(=O)n(C)c3c1C(c1ccco1)N2 (configuration not stated)	3	/	/	/	-1	14
CN(C)CCCN(C(=O)c1ccc(S(=O)(=O)N2CCCCC2)cc1)c1nc2cc3c(cc2s1)OCO3	33*	2%	-5%	4%	1	-4
COc1ccc(N(Cc2nnc3n2CCCCC3)C(=O)Nc2ccc(Cl)cc2)cc1Cl	1	/	/	/	-3	-11
COc1cc(OC)c(NS(=O)(=O)c2ccc3c(c2)NC(=O)CO3)cc1Cl	8	6%	-18%	-2%	-1	-8
C[C@@H](NC(=O)Cn1ccc(N)nc1=O)c1cccc2ccccc12	1	-2%	-24%	/	6	-27
CC(C)(C)SCCNS(=O)(=O)c1ccc(Cl)cc1	0	1%	-1%	0%	-4	-8
O=C(COCc1ccccc1)N[C@@H](Cc1ccc(O)cc1)C(=O)O	-3	-1%	1%	0%	-3	-36*
CN(C)CCN(C(=O)c1ccc2ccccc2c1)c1nc2ccc(F)cc2s1	3	1%	-6%	0%	-4	-12
CCOc1ccc(C(=O)Nc2ccc3nc(SCC(=O)N(C)c4ccccc4)sc3c2)cc1	2	/	/	/	2	-26
CC1CCN(S(=O)(=O)c2ccc3c(c2)oc(=O)n3CC(=O)NCc2ccc(F)cc2)CC1	87*	/	/	/	1	-57*
Nc1nc(N2CCCCC2)c(C=O)c(N2CCCCC2)n1	2	1%	3%	-3%	-5	-36*
O=C(CCC(=O)N1CC2CCCN2c2ccccc21)NCc1cccc(Cl)c1 (configuration not stated)	10	/	/	/	-7	-29
Fc1cccc(NC(=S)N2CCc3ccccc32)c1	5	0%	-6%	-8%	-2	-10
CC1CCc2c(sc3nnn(Cc4ccc(F)cc4)c(=O)c23)C1 (configuration not stated)	3	/	/	/	-2	-45*
CCOc1cc(C(=O)N(Cc2nc(-c3ccc(C)cc3)no2)C(C)C)cc(OCC)c1OCC	19	/	/	/	1	-35*
Cc1ccc(Cn2cnc3sc4c(c3c2=O)CCC4)c(C)c1	-1	0%	-3%	-4%	38*	8
COC(=O)c1ccccc1NC(=O)c1ccco1	1	-2%	-6%	3%	-5	-34*
COc1ccc(CNC(=O)c2cc(C)nc3c2c(C)nn3-c2cccc(Cl)c2C)cc1	3	/	/	/	-5	3
COc1ccc(-c2ccc3c(N)c(C(=O)Nc4ccc(C)cc4C)sc3n2)cc1OC	2	/	/	/	-8	-10
COc1ccc(NC(=O)CN(c2ccc(C)cc2)S(=O)(=O)c2cccs2)cc1	1	/	/	/	-2	16
O=C(COc1ccc2c(-c3ccccc3)cc(=O)oc2c1)Nc1cccnc1	20	2%	9%	3%	-10	-33*
Cc1cc2c3ccccc3ncn2n1	3	3%	2%	7%	7	-39*
SMILES	D1 ag	USP2a inh	Eya2 inh	GALK inhibitor	D1 potentiator	D1 antag
CC#CC[N+](C)(C)CCCCCCCCCCCC	34*	1%	-6%	2%	3	6
Cc1ccc(C(=O)N2CCC(n3nccc3NC(=O)c3ccccc3C)CC2)cn1	5	0%	1%	0%	10	-7
CC1CN(CC(O)COc2ccccc2C(C)(C)C)CC(C)O1 (configuration not stated)	124*	-7%	-10%	1%	-3	-31*
CCc1ccc(-c2nc(CN3CCC(C(=O)NCCN(CC)c4ccccc4)CC3)c(C)o2)cc1	32*	2%	17%	0%	-9	-22
O=C(Nc1ccncc1)Nc1cccc(Cl)c1	13	0%	-14%	4%	-15	-23
CCn1cc(C(=O)NC2CCCc3c2cnn3-c2cccc(C)c2C)cn1 (configuration not stated)	40*	0%	4%	-4%	-7	-21
Cc1cc(C=O)c(C)n1-c1ccc(N2CCCCC2)c([N+](=O)[O-])c1	7	1%	-7%	0%	1	-22
CCOC(=O)c1c(C)[nH]c(C)c1S(=O)(=O)N1CCC(C(=O)N2CCN(c3cccc(C)c3)C(C)C2)CC1 (configuration not stated)	3	/	/	/	1	-12
CC(C)(C)N=C1NC(=NC(C)(C)C)c2ccccc21	19	1%	-12%	0%	-2	-41*
O=C(CSc1ccsc1[N+](=O)[O-])N1CCN(c2ccccc2)CC1	0	1%	-2%	-3%	-10	-31*
Cc1ccc(C)c(NC(=O)CCC(=O)NNC(=O)COc2cc(C)ccc2C)c1	0	0%	-24%	-3%	-7	-38*
CCc1ccc(OCCCC(=O)Nc2nccs2)cc1	8	5%	3%	1%	-1	-30*
Cc1ccc2oc(=O)n(CCCOc3ccccc3)c2c1	1	3%	-9%	-3%	-2	-13
C/C(=N\NC(=O)c1ccc(CSc2nncn2C)cc1)c1ccc(Cl)cc1	3	2%	-2%	3%	-2	-32*
O=C1CCc2cc(NS(=O)(=O)c3ccccc3)cc3c2N1CCC3	6	1%	-3%	/	-4	5
CCOc1ccc(NC(=O)Cn2cnc3c(oc4ccccc43)c2=O)cc1	0	/	/	/	-2	2
Cc1ccc(C)c2sc(N3CCN(C(=O)C(C)(C)C)CC3)nc12	2	/	/	/	0	/

From PubChem BioAssay
